These results are taken from PubChem BioAssay (Tox21).

Results filed as inconclusive are left out. Values without a mark were called inactive. The source made the active and inactive calls. Calls follow the shape of the full dose curve.
% is scaled to controls: 0 for no effect and ±100 for the full control effect.

Sequence of Vitamin D3 receptor (Homo sapiens) (P11473 whole entry, looked up): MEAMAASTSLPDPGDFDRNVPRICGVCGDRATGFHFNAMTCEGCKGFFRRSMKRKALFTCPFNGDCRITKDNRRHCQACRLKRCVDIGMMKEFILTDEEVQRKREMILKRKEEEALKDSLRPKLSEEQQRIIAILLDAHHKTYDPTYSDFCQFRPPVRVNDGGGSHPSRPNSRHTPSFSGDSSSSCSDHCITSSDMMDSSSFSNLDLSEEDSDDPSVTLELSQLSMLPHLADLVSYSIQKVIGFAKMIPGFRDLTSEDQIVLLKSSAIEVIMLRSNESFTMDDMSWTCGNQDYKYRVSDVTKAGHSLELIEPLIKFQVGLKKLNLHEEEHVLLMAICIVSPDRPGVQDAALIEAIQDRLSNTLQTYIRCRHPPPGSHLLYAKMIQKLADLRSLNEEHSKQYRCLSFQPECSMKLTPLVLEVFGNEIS

The target in the assay is Vitamin D3 receptor (Homo sapiens) (UniProt P11473). The assay is described as follows: qHTS assay to identify small molecule agonists of the vitamin D receptor (VDR) signaling pathway (AID 743222). As to conditions: HEK293T VDR-UAS-bla, beta-lactamase FRET ratio, 16 h; series mostly up to 63.5 µM; activation: at the top concentration. From the text:
National Center for Advancing Translational Sciences [NCATS]
NIH Chemical Genomics Center [NCGC]
U.S. Environmental Protection Agency [EPA]
National Institutes of Environmental Health Sciences [NIEHS]
National Toxicology Program [NTP]
U.S. Food and Drug Administration [FDA]
The vitamin D receptor (VDR), a member of nuclear hormone receptor superfamily, plays a critical role in calcium homeostasis and bone metabolism. It is also involved in cell differentiation and growth, and thrombogenicity.
Tox21 Assay Protocol Summary:
VDR-bla cells were dispensed at 2,000 cells/6 uL/well into black wall/clear-bottom 1536-well plates using a Multidrop Combi (Thermo Fisher Scientific, Waltham, MA) dispenser. After the assay plates were incubated at a 37C and 5% CO2 for 4 h, 23 nL of compounds dissolved in DMSO, positive controls or DMSO only was transferred to the assay plate by a Pintool station (Kalypsys, San Diego, CA). The plates were incubated at 37C and 5% CO2 for 16 h. After 1 uL of LiveBLAzerTM B/G FRET substrate was added using a Bioraptr Flying Reagent Dispenser (FRD) workstation (Beckman Coulter, Indianapolis, IN, USA), the plates were incubated at room temperature for 2 h, and fluorescence intensity was measured by an Envision plate reader (PerkinElmer, Shelton, CT).
For orientation: Quantitative high-throughput screening tests each substance at several concentrations.
For `CCCCCON=O`, the “activation” value is -7.58% [at 81.1 µM].
Same read-out and setting: the same measure for `Clc1ccc(C(c2ccc(Cl)cc2)C(Cl)Cl)cc1`: 2.27% [at 81.1 µM].
For the compound `CCN(CC)C(=O)N[C@@H]1C=C2c3cccc4[nH]cc(c34)C[C@@H]2N(C)C1`, the “activation” value is 1.57%.
Still for that read-out and setting: next, `N#CSCc1ccccc1`: 6.52% [at 81.1 µM].
On the same count and under the same terms, next, `COP(=S)(NC(C)C)Oc1ccc(C)cc1[N+](=O)[O-]` (stereo not given): 3.53%; `c1cc[n+]2c(c1)-c1cccc[n+]1CC2`: 8.2%.
The same measure, in the same setting: next, `Cc1ccc(C)c2ccccc12`: 7.61%; `COc1ccc2[nH]cc(CCN(C(C)C)C(C)C)c2c1`: 0.231% [at 81.1 µM].
Consider `CCCCC(CC)COC(=O)OOC(C)(C)C` (stereo not given), for which the “activation” value was 5.35%.
For `O=[N+]([O-])c1ccc(CCl)cc1`, the “activation” value was 1.93%.
Still for that read-out and setting: next, `CCOP(=S)(OCC)Oc1cc(C)nc(N(CC)CC)n1`: 2.29%; `C#CCO`: 8.68%; `CCOP(=S)(OCC)SC(CCl)N1C(=O)c2ccccc2C1=O` (stereo not given): 1.45%.
Regarding `O=C(Nc1ccc(F)cc1F)c1cccnc1Oc1cccc(C(F)(F)F)c1`, the “activation” value was 0.646% [at 81.1 µM].
Regarding `COc1nc(C)nc(NC(=O)NS(=O)(=O)c2ccccc2Cl)n1`, the “activation” value is 0.488%.
Turning to `O=C(O)CCCCCCNC1c2ccccc2CCc2ccccc21`, the “activation” value is -1.29%.
The same measure, in the same setting: the same measure for `O=C1C(Cl)=C(Cl)C(=O)C(Cl)=C1Cl`: 4.49%; for `Clc1ccc(C(Cl)(Cl)Cl)cc1Cl`: 3.18%.
Turning to `CC(C)N(C(=O)CCl)c1ccccc1`, the Potency result is “inactive”.
`O=C1C2(Cl)C3(Cl)C4(Cl)C(Cl)(Cl)C5(Cl)C3(Cl)C1(Cl)C5(Cl)C24Cl` (stereo not given): the “activation” value is -0.199%.
As to `Brc1cccc(-c2ccccc2)c1`, the “activation” value is 2.34% [at 81.1 µM].
On the same count and under the same terms, the same measure for `CCC(C)Br` (stereo not given): 9.09% [at 81.1 µM]; for `O=NN(CCO)CCO`: 6.87%; for `CN`: 6.82% [at 81.1 µM].
On the same count and under the same terms, next, `Cc1cc2c3c(c1)C(c1ccccc1)=N[C@@H](NC(=O)c1ccncc1)C(=O)N3CC2`: 0%; `ClC1=C(Cl)[C@]2(Cl)[C@H]3[C@H]([C@@H]4C=C[C@H]3C4)[C@@]1(Cl)C2(Cl)Cl`: 1.2%; `CC1=C2C[C@H]3[C@@H](CC=C4C[C@@H](O)CC[C@@]43C)[C@@H]2CC[C@]12O[C@@H]1C[C@H](C)CN[C@H]1[C@H]2C`: -9.89%.
Still for that read-out and setting: the same measure for `ClC(Cl)C(Cl)(Cl)Cl`: 5.49%; for `N#Cc1c[nH]cc1-c1cccc2c1OC(F)(F)O2`: 1.52%; for `C[C@H]1[C@H](c2ccc(Cl)cc2)SC(=O)N1C(=O)NC1CCCCC1`: -5.18%.
Regarding `C1=CCC=C1`, the “activation” value is 4.4%.
The same measure, in the same setting: next, `CCOP(=O)(OCC)Oc1nc(Cl)c(Cl)cc1Cl`: -9.8%.
Consider `CN1[C@@H]2CC[C@H]1CC(O)C2` (stereo not given in full), for which the “activation” value is -0.829% [at 81.1 µM].
The same measure, in the same setting: next, `CC(=O)C(Cl)C(=O)N(C)C` (stereo not given): -9.63%.
For `CCN(CC)C(=S)S`, the Potency entry was “inactive”.
Regarding `COC(=O)N(OC)c1ccccc1COc1ccn(-c2ccc(Cl)cc2)n1`, the “activation” value was -11.3%.
The same measure, in the same setting: the same measure for `O=[N+]([O-])c1cccc2cccc([N+](=O)[O-])c12`: -11.8% [at 81.1 µM]; for `O=Cc1ccccc1`: 11.3% [at 81.1 µM].
In the case of `CC(C)(C)c1ccc(OP(=O)(Oc2ccccc2)Oc2ccccc2)cc1`, the “activation” value is -14.4% [at 81.1 µM].
The same measure, in the same setting: next, `ClC1(Cl)C2(Cl)C3(Cl)C4(Cl)C(Cl)(Cl)C5(Cl)C3(Cl)C1(Cl)C5(Cl)C24Cl` (stereo not given): 3.53%.
